According to PubChem BioAssay AID1159580 (chemical genetic matrix, 2015):
“And” between values parts separate entries of the source, which are not always exact repeats. Equal entries are not always repeated. Hit rate of the full screen: of about 5,500 compounds, about 2,000 (36%) were called active. Roughly 18% stayed inconclusive and do not appear here. Rule as the data show it: active = normalized growth mostly below about 0.91 (no sharp cut-off); inconclusive = no clear call, values can overlap the other calls; inactive = mostly above about 0.92. The list shows a part of the results.

Assay: chemical genetic growth profiling, strain panel (AID 1159580);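 also: tested at 20 µM; growth read once vehicle control cultures reached saturation at 30 °C; 1 = growth at the plate median or of vehicle wells; lower values mean less growth of the strain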
Conditions: S. cerevisiae deletion strains, growth OD

Measured: normalized growth

Nc1ccc(S(=O)(=O)Nc2ncccn2)cc1
inactive: locus YAL013W, strain DEP1, stronger effect = lower value 0.982 | locus YAL021C, strain ccr4, stronger effect = lower value 0.968 | locus YAL026C, strain drs2, stronger effect = lower value 0.986 | locus YAL030W, strain snc1, stronger effect = lower value 0.994 | locus YBL061C, strain skt5, stronger effect = lower value 0.985 | locus YBR009C, strain hhf1, stronger effect = lower value 0.986 | locus YBR021W, strain FUR4, stronger effect = lower value 0.992 | locus YBR023C, strain chs3, stronger effect = lower value 0.993 | locus YBR171W, strain sec66, stronger effect = lower value 0.973 | locus YBR229C, strain ROT2, stronger effect = lower value 0.96 | locus YBR231C, strain swc5, stronger effect = lower value 1.02 | locus YBR279W, strain paf1, stronger effect = lower value 0.995 | locus YCL011C, strain gbp2, stronger effect = lower value 0.957 | locus YCL016C, strain dcc1, stronger effect = lower value 1.01 | locus YCL029C, strain bik1, stronger effect = lower value 0.991 | locus YCL069W, strain vba3, stronger effect = lower value 0.954 | locus YCR088W, strain abp1, stronger effect = lower value 0.976 | locus YDL005C, strain med2, stronger effect = lower value 0.985 | locus YDL035C, strain GPR1, stronger effect = lower value 0.979 | locus YDL040C, strain nat1, stronger effect = lower value 0.971 | locus YDL074C, strain BRE1, stronger effect = lower value 0.969 | locus YDL101C, strain DUN1, stronger effect = lower value 0.981 | locus YDL134C, strain PPH21, stronger effect = lower value 0.999 | locus YDL185W, strain tfp1, stronger effect = lower value 0.988 | locus YDL192W, strain arf1, stronger effect = lower value 1 | locus YDR001C, strain nth1, stronger effect = lower value 0.965 | locus YDR069C, strain doa4, stronger effect = lower value 0.97 | locus YDR101C, strain arx1, stronger effect = lower value 1.01 | locus YDR137W, strain rgp1, stronger effect = lower value 0.964 | locus YDR150W, strain NUM1, stronger effect = lower value 0.985 | locus YDR159W, strain sac3, stronger effect = lower value 0.955 | locus YDR162C, strain NBP2, stronger effect = lower value 0.996 | locus YDR195W, strain ref2 0.956 | locus YDR297W, strain sur2, stronger effect = lower value 0.975 | locus YDR318W, strain mcm21, stronger effect = lower value 1 | locus YDR334W, strain swr1, stronger effect = lower value 0.935 | locus YDR335W, strain msn5, stronger effect = lower value 0.988 | locus YDR388W, stronger effect = lower value 0.994 | locus YDR392W, strain spt3, stronger effect = lower value 1 | locus YDR502C, strain sam2, stronger effect = lower value 1.01 | locus YEL003W, strain gim4, stronger effect = lower value 0.991 | locus YEL037C, strain rad23, stronger effect = lower value 0.967 | locus YEL061C, strain CIN8 (second series), stronger effect = lower value 0.967 | locus YEL061C, strain CIN8, stronger effect = lower value 0.988 | locus YER015W, strain faa2, stronger effect = lower value 0.994 | locus YER016W, strain bim1, stronger effect = lower value 0.968 | locus YER110C, stronger effect = lower value 0.968 | locus YER111C, strain swi4, stronger effect = lower value 1 | locus YER155C, strain BEM2 (second series), stronger effect = lower value 0.989 | locus YER155C, strain BEM2, stronger effect = lower value 0.991 | locus YER167W, strain BCK2, stronger effect = lower value 0.99 | locus YFR010W, strain ubp6, stronger effect = lower value 0.941 | locus YGL078C, strain dbp3, stronger effect = lower value 1 | locus YGL086W, strain mad1, stronger effect = lower value 0.997 | locus YGL167C, strain pmr1, stronger effect = lower value 0.976 | locus YGL173C, strain kem1, stronger effect = lower value 0.994 | locus YGL227W, strain vid30, stronger effect = lower value 0.995 | locus YGL240W, strain doc1, stronger effect = lower value 0.986 | locus YGL248W, strain PDE1, stronger effect = lower value 0.978 | locus YGL253W, strain hxk2, stronger effect = lower value 0.923 | locus YGR078C, strain PAC10, stronger effect = lower value 0.986 | locus YGR135W, strain pre9, stronger effect = lower value 0.997 | locus YGR252W, strain gcn5, stronger effect = lower value 0.957 | locus YHR013C, strain ard1, stronger effect = lower value 0.984 | locus YHR027C, strain rpn1, stronger effect = lower value 0.988 | locus YHR030C, strain SLT2, stronger effect = lower value 0.999 and 0.97 | locus YHR079C, strain IRE1 (second series), stronger effect = lower value 1 | locus YHR079C, strain IRE1, stronger effect = lower value 0.979 | locus YHR094C, strain hxt1, stronger effect = lower value 0.994 | locus YHR129C, strain ARP1, stronger effect = lower value 0.987 | locus YHR142W, strain chs7, stronger effect = lower value 0.984 | locus YHR200W, strain rpn10, stronger effect = lower value 0.992 | locus YIL066C, strain RNR3, stronger effect = lower value 0.984 | locus YIL073C, strain SPO22, stronger effect = lower value 1.02 | locus YIL125W, strain kgd1, stronger effect = lower value 0.995 | locus YIR030C, strain dcg1, stronger effect = lower value 0.997 | locus YJL092W, strain hpr5, stronger effect = lower value 0.974 | locus YJL095W, strain BCK1 (second series), stronger effect = lower value 0.995 | locus YJL095W, strain BCK1, stronger effect = lower value 0.994 and 0.979 | locus YJL115W, strain asf1, stronger effect = lower value 0.97 | locus YJL129C, strain trk1, stronger effect = lower value 0.984 | locus YJL134W, strain LCB3, stronger effect = lower value 0.993 | locus YJL154C, strain vps35, stronger effect = lower value 0.969 | locus YJL164C, strain tpk1, stronger effect = lower value 0.992 | locus YJL166W, strain qcr8, stronger effect = lower value 0.936 | locus YJL168C, strain set2, stronger effect = lower value 0.992 | locus YJL187C, strain SWE1 (second series), stronger effect = lower value 0.986 | locus YJL187C, strain SWE1, stronger effect = lower value 0.974 | locus YJR043C, strain POL32, stronger effect = lower value 1.01
